In PubChem BioAssay (NCATS):
Inconclusive results are not listed. Entries that show only a call come without a potency. The source made the active and inactive calls. Unless noted, the call rests on the fitted dose curve; in most records, active means well fitted inhibition curve with a large enough effect; inconclusive means small, poorly fitted or top-dose-only effect; inactive means flat fitted curve, though single readings scatter.

Columns and labels:
[1] = S16 Schwann cell PMP22 intronic element beta-lactamase assay (AID 624044; calls by dose curve; further: nearly all actives have a fitted effect of over 15% in size)
In short: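 Beta-lactamase reporter under a PMP22 intronic regulatory element in stable S16 rat Schwann cells; 24 h compound exposure. 460 nm blue signal normalized between DMSO (0%) and potassium clavulanate, with 535 nm FRET tracking viability; curves classed by r2 and response.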

AA1029 = test: qHTS profiling for inhibitors of Plasmodium falciparum proliferation (AID 504749); further: nearly all actives have a fitted effect of over 60% in size; further: potency means the concentration at half of the fitted maximal effect; conditions: P. falciparum in erythrocytes, SYBR Green DNA, 72 h; series mostly up to 12.8 µM
In short: (§1)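 Fluorescence of SYBR Green-bound parasite DNA, read at 485/535 nm, served as the growth measure. Infected erythrocytes were cultured with compound 72 h; artemisinin (0.29 uM) and DMSO wells defined the normalization range.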

CP194 = test: as above; conditions: P. falciparum in erythrocytes, SYBR Green DNA, 72 h; series mostly up to 12.8 µM
In short: as §1

CP201 = test: as above; conditions: P. falciparum in erythrocytes, SYBR Green DNA, 72 h; series mostly up to 12.8 µM
In short: as §1

CP237 = test: as above; conditions: P. falciparum in erythrocytes, SYBR Green DNA, 72 h; series mostly up to 12.8 µM
In short: as §1

CP252 = test: as above; conditions: P. falciparum in erythrocytes, SYBR Green DNA, 72 h; series mostly up to 12.8 µM
In short: as §1

CP265 = test: as above; conditions: P. falciparum in erythrocytes, SYBR Green DNA, 72 h; series mostly up to 12.8 µM
In short: as §1

CP268 = test: as above; conditions: P. falciparum in erythrocytes, SYBR Green DNA, 72 h; series mostly up to 12.8 µM
In short: as §1

CP286 = test: as above; conditions: P. falciparum in erythrocytes, SYBR Green DNA, 72 h; series mostly up to 12.8 µM
In short: as §1

CP291 = test: as above; conditions: P. falciparum in erythrocytes, SYBR Green DNA, 72 h; series mostly up to 12.8 µM
In short: as §1

CP305 = test: as above; conditions: P. falciparum in erythrocytes, SYBR Green DNA, 72 h; series mostly up to 12.8 µM
In short: as §1

CP325 = test: as above; conditions: P. falciparum in erythrocytes, SYBR Green DNA, 72 h; series mostly up to 12.8 µM
In short: as §1

CP329 = test: as above; conditions: P. falciparum in erythrocytes, SYBR Green DNA, 72 h; series mostly up to 12.8 µM
In short: as §1

DFO2036 = test: as above; conditions: P. falciparum in erythrocytes, SYBR Green DNA, 72 h; series mostly up to 12.8 µM
In short: as §1

DIV17 = test: as above; conditions: P. falciparum in erythrocytes, SYBR Green DNA, 72 h; series mostly up to 12.8 µM
In short: as §1

DIV30 = test: as above; conditions: P. falciparum in erythrocytes, SYBR Green DNA, 72 h; series mostly up to 12.8 µM
In short: as §1

ICS = test: as above; conditions: P. falciparum in erythrocytes, SYBR Green DNA, 72 h; series mostly up to 12.8 µM
In short: as §1

P93_24 = test: as above; conditions: P. falciparum in erythrocytes, SYBR Green DNA, 72 h; series mostly up to 12.8 µM
In short: as §1

TAB109 = test: as above; conditions: P. falciparum in erythrocytes, SYBR Green DNA, 72 h; series mostly up to 12.8 µM
In short: as §1

TAB113 = test: as above; conditions: P. falciparum in erythrocytes, SYBR Green DNA, 72 h; series mostly up to 12.8 µM
In short: as §1

SMILES | Potency [1] | Potency (AA1029) | Potency (CP194) | Potency (CP201) | Potency (CP237) | Potency (CP252) | Potency (CP265) | Potency (CP268) | Potency (CP286) | Potency (CP291) | Potency (CP305) | Potency (CP325) | Potency (CP329) | Potency (DFO2036) | Potency (DIV17) | Potency (DIV30) | Potency (ICS) | Potency (P93_24) | Potency (TAB109) | Potency (TAB113)
COCC(=O)Nc1c(I)c(C(=O)NC[C@@H](O)CO)c(I)c(C(=O)N(C)C[C@@H](O)CO)c1I | inactive | inactive | inactive | inactive | inactive | inactive | inactive | inactive | inactive | inactive | inactive | inactive | inactive | inactive | inactive | inactive | inactive | inactive | inactive | inactive
CC(=O)[C@@H]1CC[C@@H]2[C@@H]3C[C@H](C)C4=CC(=O)CC[C@@]4(C)[C@H]3[C@H](O)C[C@]21C | inactive | inactive | inactive | inactive | inactive | inactive | inactive | inactive | inactive | inactive | inactive | inactive | inactive | inactive | inactive | inactive |  | inactive | inactive | inactive
C#C[C@@]1(O)CC[C@@H]2[C@@H]3CCC4=C(CCC(=O)C4)[C@H]3CC[C@]21C | inactive |  |  |  |  |  |  |  |  |  |  |  |  |  |  |  |  |  |  | 
C=CC1=C(C(=O)O)N2C(=O)[C@@H](NC(=O)/C(=N\OCC(=O)O)c3csc(N)n3)[C@@H]2SC1 | inactive | inactive | inactive | inactive | inactive | inactive | inactive |  | inactive | inactive | inactive | inactive | inactive | inactive | inactive | inactive | inactive | inactive | inactive | inactive
CC(=O)OCC(=O)[C@@]1(O)CC[C@@H]2[C@H]3CCC4=CC(=O)C=C[C@]4(C)[C@]3(F)[C@@H](O)C[C@@]21C | inactive | inactive | inactive | inactive | inactive | inactive | inactive | inactive | inactive | inactive | inactive | inactive | inactive | inactive | inactive | inactive | inactive | inactive | inactive | inactive
C[C@H]1CC[C@]2(OC1)O[C@@H]1C[C@@H]3[C@@H]4CC[C@H]5C[C@@H](O)CC[C@]5(C)[C@@H]4CC(=O)[C@@]3(C)[C@H]1[C@@H]2C |  | inactive | inactive | inactive | inactive | inactive | inactive | inactive | inactive | inactive | inactive | inactive | inactive | inactive | inactive | inactive | inactive | inactive | inactive | inactive
CC(=O)C[C@H](c1ccc([N+](=O)[O-])cc1)c1c(O)c2ccccc2oc1=O | inactive | inactive | inactive | inactive | inactive | inactive | inactive | inactive | inactive | inactive | inactive | inactive | inactive | inactive | inactive | inactive | inactive | inactive | inactive | inactive
NS(=O)(=O)c1cc2c(cc1C(F)(F)F)N[C@H](Cc1ccccc1)NS2(=O)=O |  | inactive | inactive | inactive | inactive | inactive | inactive | inactive | inactive | inactive | inactive | inactive | inactive | inactive | inactive | inactive | inactive | inactive | inactive | inactive
CCCC[C@H](CC)CN1CN(C[C@@H](CC)CCCC)CC(C)(N)C1 | inactive | inactive | inactive | inactive |  | inactive | inactive | inactive |  | inactive | inactive | inactive | inactive | inactive | inactive | inactive | 4.47 µM (active) | inactive | inactive | inactive
NS(=O)(=O)c1cc2c(cc1Cl)N[C@@H](C(Cl)Cl)NS2(=O)=O | inactive | inactive | inactive | inactive | inactive | inactive | inactive | inactive | inactive | inactive | inactive | inactive | inactive | inactive | inactive | inactive | inactive | inactive | inactive | inactive
COc1c(O[C@H]2O[C@@H](CO)[C@@H](O)[C@@H](O)[C@@H]2O)cc2c(c1OC)-c1ccc(SC)c(=O)cc1[C@H](NC(C)=O)CC2 | inactive | inactive | inactive | inactive | inactive | inactive | inactive | inactive | inactive | inactive | inactive | inactive | inactive | inactive | inactive | inactive | inactive | inactive | inactive | inactive
NC(=O)c1ccc[n+]([C@@H]2O[C@H](COP(=O)([O-])OP(=O)(O)OC[C@H]3O[C@@H](n4cnc5c(N)ncnc54)[C@@H](O)[C@@H]3O)[C@@H](O)[C@@H]2O)c1 | inactive | inactive | inactive | inactive | inactive | inactive | inactive | inactive | inactive | inactive | inactive | inactive | inactive | inactive | inactive | inactive | inactive | inactive | inactive | inactive
